What all share (assay): NCI-60 one-dose screen, 48 h (100 = growth as untreated, 0 = no growth, -100 = all killed)
Holding throughout (settings): 10 µM unless noted

Experiment [1] relates to SR leukemia.
Experiment [2] has as its system RPMI-8226 leukemia.
The test system of experiment [3] is OVCAR-8 ovarian.
For experiment [4], the system named is OVCAR-5 ovarian.
The test system of experiment [5] is OVCAR-4 ovarian.
Experiment [6] has as its system SK-OV-3 ovarian.
The test system of experiment [7] is IGROV1 ovarian.
The test system of experiment [8] is OVCAR-3 ovarian.
Experiment [9] has as its system HS 578T breast.
The subject of experiment [10] is NCI/ADR-RES ovarian.

Our source for the growth values is PubChem BioAssay (NCI).

SMILES strings stand for the structures. Compounds without any hit were thinned out: in the full panel of roughly 83,000, 20% have a hit.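 In brief: 96-well plates, 48 h treatment, single concentration, percent growth endpoint.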 Values without a mark were called inactive. Active and inactive are the calls of the source. How the source made its calls: active means growth percent below 10; inactive means the rest.

`COC(=O)[C@H]1Cc2c([nH]c3ccccc23)[C@@H](c2cccs2)N1`: the growth in [1] was 108%; in [2] it was 103%; in experiment [3], 104%; in experiment [4] it was 102%; in experiment [5], 102%; in [6] it was 102%. The growth is 101% in [7], 111% in [8], 103% in experiment [9] and 106% in experiment [10].
As for `COc1cc(Nc2nc3ccccc3cc2C(=O)Nc2ccc(F)c(F)c2)cc(OC)c1OC`, the growth in experiment [1] is 29.6%; in experiment [2], 21.8%; in experiment [3], 15.5%; in experiment [4], 63.9%; in [5] it was 23%; in experiment [6] it was 42.2%. Also, the growth in experiment [7] was 30.8%; in experiment [8], 10.6%; in experiment [9], 61.2%; in experiment [10], 6.91% (active).
With `COc1ccc(C/C(C)=C(\c2ccc(O)cc2)c2ccc(OCCCN(C)C)cc2)cc1`, the growth is 59.7% in [1]; 86.8% in experiment [2]; 89.5% in experiment [3]; 102% in experiment [4]; 92.6% in experiment [5]; 101% in experiment [6]. Also, the growth in experiment [7] is 102%; in [8], 98.3%; in [9], 89%; in experiment [10], 98.5%.
Take `COc1cc(/C=C(/c2ccccc2)[N+](=O)[O-])c(OC)c2c1OCO2`: the growth in experiment [1] was -18.9% (active); in [2], -19.7% (active); in experiment [3], -1.64% (active); in experiment [4], -36.7% (active); in [5], -25.9% (active); in experiment [6] it was 63%. The growth in experiment [7] is -41.8% (active); in experiment [8], -97.4% (active); in [9], 31%; in [10], 10.7%.
`N#C/C(=N\Nc1ccc(Cl)cc1)C(=O)Nc1cc(-c2ccccc2)nn1-c1ccccc1`: the growth in experiment [1] is 89.4%; in experiment [2], 1.81% (active); in [3], 25.6%; in experiment [4], 81.6%; in [5], 36.8%; in [6] it was 26.4%. Moreover, the growth was 19.9% in [7], 15.4% in [8], 47% in experiment [9] and 29.7% in experiment [10].
Take `N=c1c2c(-c3ccccc3)c(-c3ccccc3)oc2ncn1NC(=O)c1cccnc1`: the growth was 77.7% in [1]; 97.5% in experiment [2]; 97.7% in [3]; 109% in experiment [4]; 101% in experiment [5]; 99.2% in experiment [6]. The growth in experiment [7] was 95.7%; in experiment [8], 111%; in [9], 103%; in [10], 107%.
For the compound `O=C(/C=C/C12c3ccccc3C(c3ccccc31)C1C(=O)NC(=O)C12)c1ccncc1` (stereo not given), the growth in experiment [1] is 1.11% (active); in [2] it was -29.6% (active); in experiment [3], 1.79% (active); in experiment [4] it was 13.7%; in experiment [5], 31.8%; in experiment [6] it was 71.8%. Also, the growth in [7] was 9.72% (active); in [8], 4.84% (active); in [9] it was 38%; in [10] it was 23.9%.
Consider `Cc1ccc(C(=O)Nc2nc3c(s2)CN(Cc2ccccc2)CC3)cn1`, for which the growth is 64% in [1]; 77.8% in experiment [2]; 95.7% in [3]; 103% in experiment [4]; 78.7% in [5]; 89.2% in [6]. The growth in experiment [7] was 82.4%; in experiment [8], 88.1%; in experiment [9], 98.3%; in experiment [10], 70.5%.
As to `CCOC(=O)c1nc2c3ccccc3cnn2c1C(=O)c1ccc(OC)cc1`, the growth in [1] was 90.6%; in experiment [2], 95.6%; in [3] it was 98.2%; in experiment [4] it was 106%; in experiment [5], 89.4%; in [6], 81.6%. Besides, the growth in experiment [7] is 105%; in experiment [8], 110%; in [9], 101%; in [10], 94.4%.
With `N#Cc1cc(-c2ccnc(Nc3ccc(NC(=O)CCl)cc3)n2)ccc1N1CCCC1`, the growth is 1.78% (active) in [1]; -24.3% (active) in [2]; 6.56% (active) in experiment [3]; -9.19% (active) in [4]; -20.8% (active) in experiment [5]; -48.6% (active) in [6]. Further, the growth is -1.3% (active) in experiment [7], -46% (active) in [8], 12.6% in [9] and 10.9% in experiment [10].
In the case of `CCN1CCN(CC(=O)Nc2nc3ccc(NCc4ccc(C)cc4)cc3s2)CC1`, the growth was 7.22% (active) in experiment [1]; 48.8% in experiment [2]; 85.9% in [3]; 80.5% in [4]; 75% in [5]; 91.5% in [6]. Further, the growth in [7] is 91.4%; in [8], 70.3%; in experiment [9] it was 84.9%; in [10], 81.8%.
For `O=C(NNC(=S)Nc1ccccc1)c1ccncc1`, the growth in [1] is 99.2%; in experiment [2] it was 96.8%; in experiment [3], 104%; in experiment [4] it was 107%; in [5] it was 116%; in [6], 118%. The growth was 106% in [7], 114% in experiment [8], 132% in experiment [9] and 105% in experiment [10].
